Experimental data reported in PubChem BioAssay (NCI).
This is part of a sample that, as a whole, favours compounds with a hit. Of some 79,000 tested, about 15% had one in any assay. Rule as the data show it: active = growth inhibition above about 70%; inactive = the rest.

Tests used:
[1] = NCI Yeast Anticancer Drug Screen. Data for the rad50 strain (AID 155);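 also: 0% = growth of vehicle-only cultures of the same strain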; conditions: S. cerevisiae rad50 strain growth inhibition; at 50.0 µM; stronger effect = higher value
In short: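 Vehicle-treated cultures provide the reference for the growth inhibition reported for compound-exposed, repair-deficient yeast.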

[2] = NCI Yeast Anticancer Drug Screen. Data for the mec2-1 strain (AID 157); conditions: S. cerevisiae mec2-1 strain, at 50.0 µM, stronger effect = higher value
In short: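 Using mec2-1 yeast: add compound, measure growth, express inhibition versus vehicle-treated cultures.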

[3] = NCI Yeast Anticancer Drug Screen. Data for the sgs1 mgt1 strain (AID 161);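 also: 0% = growth of cultures given vehicle only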; conditions: S. cerevisiae sgs1 mgt1 strain, at 50.0 µM, stronger effect = higher value
In short: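 Growth of a repair-deficient yeast mutant was monitored after compound treatment and expressed as inhibition relative to vehicle-treated cultures.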

[4] = NCI Yeast Anticancer Drug Screen. Data for the cln2 rad14 strain (AID 165);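 also: 0% = growth equal to vehicle treated cultures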; conditions: S. cerevisiae cln2 rad14 strain, at 50.0 µM, stronger effect = higher value
In short: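 Yeast strain cln2 rad14, bearing defects in cell cycle control and DNA repair, serves as the test system; values reflect growth inhibition compared with vehicle.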

[5] = NCI Yeast Anticancer Drug Screen. Data for the bub3 strain (AID 167); conditions: S. cerevisiae bub3 mutant strain, at 50.0 µM, stronger effect = higher value
In short: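 Mutant yeast screening strain plus compound; vehicle-treated cultures serve as the 0% inhibition reference.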

[6] = NCI Yeast Anticancer Drug Screen. Data for the mlh1 rad18 strain (AID 175); conditions: S. cerevisiae mlh1 rad18 strain growth inhibition; at 50.0 µM; stronger effect = higher value
In short: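 Steps: expose repair-defective yeast to compound; measure growth; express inhibition against vehicle-treated controls.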

Measured: growth inhibition

CCCCC1(N=[N+]=[N-])C(=O)c2cccc3c2N(CCC3)C1=O (stereo unspecified)
inactive: [1] 48.8% | [2] 30.9% | [3] 29.9% | [4] 3.1% | [5] 15.6% | [6] 61.5%

CNC(=O)NCCCC(NC(C)=O)C(=O)NCc1ccccc1 (stereo unspecified)
inactive: [1] -19% | [2] -16.7% | [3] -16.2% | [4] 6.4% | [5] -12.5% | [6] 4.7%

COc1cccc(/C=N/[N-]C(N)=O)c1[O-].[OH3+].[Pd+2]
inactive: [1] 7.65% | [2] 8.2% | [3] 15.9% | [4] 7.4% | [5] 18.9% | [6] 21.6%

O=C(O)CCCCCCc1ccc2ccccc2n1
inactive: [1] 16.8% | [2] 13.8% | [3] 16.5% | [4] 10% | [5] 7.05% | [6] -3.55%

COc1ccc(CC(=O)c2c(O)c3c(c(CC=C(C)C)c2OC)OC(C)(C)C=C3)cc1
inactive: [1] 22.4% | [2] -26.3% | [3] -14.8% | [4] 4.15% | [5] -2.75% | [6] 14.2%

COc1cc(C=Nc2ccc(N3CCOCC3)cc2)ccc1O
inactive: [1] -1.1% | [2] -3.45% | [3] -8.45% | [4] -18.6% | [5] 12.6% | [6] -1.25%

CN(C)c1ccc(SSc2ccc(N(C)C)cc2)cc1
inactive: [1] -6.9% | [2] -20.6% | [3] 3.2% | [4] -3.9% | [5] 6.55% | [6] 1.25%

COc1ccc2[nH]c3c(c2c1)[C@H](c1ccccc1)C[C@@H]1C(=O)N(c2ccccc2)C(=O)[C@H]31
inactive: [1] -5.25% | [2] -6.65% | [3] 1.75% | [4] 0.65% | [5] -8.9% | [6] -7.95%

COC(=O)C(C)OC(=O)OCC(C)C (stereo unspecified)
inactive: [1] -11.1% | [2] -1.9% | [3] 0.15% | [4] -2.95% | [5] -2.95% | [6] -11.8%

CC1CCCCN1Cc1ccccc1COC(=O)c1cccc(Br)c1 (stereo unspecified)
inactive: [1] 32.5% | [2] -1.65% | [3] 43.3% | [4] -16.9% | [5] 16.1% | [6] 2.4%

CN/N=C(/c1nc2ccc([N+](=O)[O-])cc2[nH]c1=O)C(O)c1ccc(C(O)/C(=N\NC)c2nc3ccc([N+](=O)[O-])cc3[nH]c2=O)cc1 (stereo unspecified)
inactive: [1] 31.2% | [2] -5.55% | [3] 0.6% | [4] -26.2% | [5] -3.85% | [6] 19.4%

O=C(CCC(O)c1ccccc1)c1ccccc1 (stereo unspecified)
inactive: [1] -13.6% | [2] -12.3% | [3] -9.3% | [4] -10.9% | [5] 0% | [6] 2.35%

C#CCCC#C
inactive: [1] -4.4% | [2] -17.3% | [3] 8.4% | [4] 6% | [5] -16.1% | [6] -5.8%

CC(C)(C)CC(C)(C)c1ccc(OCCOc2ccc(C(=O)NCCNC(=O)c3ccc4ccccc4c3O)cc2N)cc1
inactive: [1] -13% | [2] -5.25% | [3] 3.85% | [4] 26.4% | [5] -7.1% | [6] -16.6%

CCCCCCCCCCc1ccc(CCCCCCCCCC)cc1
inactive: [1] 7% | [2] 7.2% | [3] 4.6% | [4] -4.55% | [5] 2.05% | [6] -7.9%

Cn1c([N+](=O)[O-])cnc1/C=C1\CCc2cc(OCCN3CCCC3)ccc2C1=O
inactive: [1] 30.4% | [2] 24.3% | [3] 36.4% | [4] 21.6% | [5] -2% | [6] 38.3%

CCCCNS(=O)(=O)CCCC
inactive: [1] 22.2% | [2] 2.4% | [3] -6.35% | [4] -29.6% | [5] 6.15% | [6] -9.8%

O=c1oc2ccccc2c(O)c1C(c1cc(OCc2ccccc2)cc(OCc2ccccc2)c1)c1c(O)c2ccccc2oc1=O
inactive: [1] -12.1% | [2] -2.85% | [3] -2.1% | [4] -19.4% | [5] -11.7% | [6] -16.6%

Fc1ccc(Cl)c2cccnc12
inactive: [1] 2.75% | [2] 9.85% | [3] -6% | [4] -33.7% | [5] 3.95% | [6] 8.1%

COC(=O)C1(Br)c2ccccc2-c2ccccc21
inactive: [1] -3.15% | [2] 17.7% | [3] 0.45% | [4] -22.4% | [5] 8.5% | [6] -9.3%

CCC(=O)OC1CCC(OC(=O)CC)CC1 (stereo unspecified)
inactive: [1] 7.3% | [2] 9.8% | [3] 2.45% | [4] -1.9% | [5] -6.05% | [6] -6.2%
